Experimental findings from PubChem BioAssay (NCI) are described below.

Among the test systems are NCI-H23 lung; NCI-H322M lung; HOP-62 NSCLC; NCI-H460 lung; HOP-92 NSCLC; NCI-H522 lung; A549/ATCC NSCLC; 786-0 renal; DU-145 prostate.
Assay in all cases: NCI-60 one-dose screen, 48 h (100 = growth as untreated, 0 = no growth, -100 = all killed)
Conditions in all cases: 10 µM unless noted

About 83,000 compounds went through this panel and 20% of them were active in at least one assay; those are over-represented in the sample as a whole.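 Single-concentration screen, 48 h exposure, 96-well plates. Endpoint: percent growth. Below 10 = active.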 A number with no mark means an inactive call. Active and inactive are the calls of the source.

For the molecule `COc1ccc(C2=C(c3cccc(OC)c3)C(=O)c3ccc(C)nc3C2=O)cc1`, the growth in the assay with NCI-H23 lung is 37.5%; in the assay with NCI-H322M lung, 76.4%; in the assay on HOP-62 NSCLC, 34.4%; with NCI-H460 lung, 13.4%; in the assay with HOP-92 NSCLC, 80%; with NCI-H522 lung, 40.9%. The growth with A549/ATCC NSCLC was 40.8%; in the assay with 786-0 renal, 67.8%; in the assay on DU-145 prostate, 54.3%.

Turning to `O=S(=O)(Nc1ncccn1)c1ccc(NC2Nc3nc4ccccc4nc3S2)cc1` (stereo not drawn), the growth with NCI-H23 lung is 97%; with NCI-H322M lung it was 97.7%; in the assay with HOP-62 NSCLC it was 99.6%; with NCI-H460 lung it was 103%; in the assay on HOP-92 NSCLC, 105%; with NCI-H522 lung, 94.5%. In addition, the results for the growth in the assay with A549/ATCC NSCLC, in the assay on 786-0 renal and in the assay on DU-145 prostate were 95.8%, 100% and 105%, respectively.

In the case of `O=C(Nc1ccccc1O)c1ccc(Oc2cccc(C(=O)Nc3ccccc3O)c2)cc1`, the growth in the assay on NCI-H23 lung was 25.5%; in the assay on NCI-H322M lung, 25.9%; in the assay with HOP-62 NSCLC, 6.43% (active); with NCI-H460 lung it was 1.59% (active); in the assay on HOP-92 NSCLC, 31.4%; in the assay on NCI-H522 lung, -16% (active). Also, the growth is 7.58% (active) in the assay on A549/ATCC NSCLC, 3.76% (active) in the assay on 786-0 renal and 12.1% in the assay on DU-145 prostate.

In the case of `CN1C(=O)N(C)C2Nn3c(s/c(=C4\C(=O)N(CCc5ccccc5)c5ccccc54)c3=O)=NC21` (stereo not drawn), the growth in the assay with NCI-H23 lung was 72%; with NCI-H322M lung, 72.6%; in the assay on HOP-62 NSCLC, 75.9%; with NCI-H460 lung it was 95.4%; in the assay on HOP-92 NSCLC, 93.2%; with NCI-H522 lung, 36.7%. For the same molecule, the growth with A549/ATCC NSCLC is 55.6%; with 786-0 renal, 61.8%; in the assay with DU-145 prostate, 63%.

For the molecule `CC(=O)Nc1nc2c(s1)CCc1c-2cn(S(=O)(=O)c2ccccc2)c1-c1ccccc1`, the growth with NCI-H23 lung was 82.1%; with NCI-H322M lung it was 79.4%; in the assay on HOP-62 NSCLC, 101%; in the assay on NCI-H460 lung it was 75.3%; with HOP-92 NSCLC it was 87.4%; in the assay with NCI-H522 lung, 54.5%. In addition, the growth in the assay on A549/ATCC NSCLC is 53.4%; in the assay with 786-0 renal, 88.3%; in the assay on DU-145 prostate it was 78.4%.

Regarding `CCCCNc1nc(NC(C)(C)C)nc(NC(C)(C)C)n1`, the growth in the assay with NCI-H23 lung is 47.9%; in the assay with NCI-H322M lung it was 97.8%; in the assay on HOP-62 NSCLC, 84.1%; with NCI-H460 lung it was 82.5%; in the assay on HOP-92 NSCLC it was 48.6%; in the assay with NCI-H522 lung, 52.8%. The growth is 56.3% with A549/ATCC NSCLC, 48.2% in the assay with 786-0 renal and 74.6% in the assay on DU-145 prostate.

Turning to `Cc1ccc(N=NC2C(=O)N(c3ccc(Cl)cc3)N(c3ccc(Cl)cc3)C2=O)cc1`, the growth was 95.6% in the assay on NCI-H23 lung; 97.4% in the assay with NCI-H322M lung; 89.2% with HOP-62 NSCLC; 99.8% with NCI-H460 lung; 101% in the assay with HOP-92 NSCLC; 85.1% in the assay with NCI-H522 lung. Also, the growth is 99% in the assay on A549/ATCC NSCLC, 108% in the assay on 786-0 renal and 107% in the assay with DU-145 prostate.
